# According to PubChem BioAssay AID624037 (The Scripps Research Institute Molecular Screening Center, 2012):
# The whole screen tested about 360,000 compounds, of which about 700 (0.19%) were called active.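 How the source made its calls: active means activation above the run's mean over test compounds plus 3 SD (cut at about 23% in these data); inactive means the rest.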 For the sample, actives were picked, then their nearest neighbours and some compounds at random.
# Biological target: Muscarinic acetylcholine receptor M5 (Homo sapiens) (UniProt P08912)
# Sequence (P08912 whole entry, looked up): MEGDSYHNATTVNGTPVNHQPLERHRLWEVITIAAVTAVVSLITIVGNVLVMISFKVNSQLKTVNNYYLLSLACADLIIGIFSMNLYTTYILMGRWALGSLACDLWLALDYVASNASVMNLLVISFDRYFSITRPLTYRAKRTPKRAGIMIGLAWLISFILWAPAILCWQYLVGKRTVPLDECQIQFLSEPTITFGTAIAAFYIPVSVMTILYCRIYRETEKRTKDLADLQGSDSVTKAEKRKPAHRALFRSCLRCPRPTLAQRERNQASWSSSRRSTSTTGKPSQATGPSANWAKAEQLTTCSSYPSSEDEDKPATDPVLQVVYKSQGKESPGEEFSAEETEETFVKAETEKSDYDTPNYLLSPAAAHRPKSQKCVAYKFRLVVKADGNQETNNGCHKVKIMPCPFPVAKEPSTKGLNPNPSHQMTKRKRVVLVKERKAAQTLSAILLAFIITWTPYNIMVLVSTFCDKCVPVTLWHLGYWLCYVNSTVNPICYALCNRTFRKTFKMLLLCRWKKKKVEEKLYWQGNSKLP
# Experiment: human M5 muscarinic receptor agonists, primary screen, CHO-K1 cells, Fluo-8 calcium fluorescence (AID 624037);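 further: signal is peak over basal fluorescence ratio across the kinetic read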
# Conditions: CHO-K1 hM5 cells, at 3 µM, active compounds read high, 0% DMSO wells, 100% maximal acetylcholine response
row,SMILES,activation
1,CC1CN(c2cc(=O)n(Cc3ccc(F)cc3)c(=O)[nH]2)CC(C)O1 (centres undefined),1.48% (inactive)
2,COc1ccc(-c2n[nH]c(C)c2-c2ccc(OC)c(OC)c2)c(O)c1,29.1% (active)
3,CCn1c(CNc2ccc(OC)cc2)nnc1SCC(=O)c1ccc(OC)cc1,-9.07% (inactive)
4,CCCn1nc2cc(C(=O)NCc3ccccc3)ccc2c1OCC,-0.79% (inactive)
5,O=C(NCC12CC3CC(C1)CC(CNC(=O)N1CCCC1)(C3)C2)N1CCCC1,2.96% (inactive)
6,COC(=O)c1sccc1-n1cccc1C(=O)C(=O)N1CCCCC1,-2.31% (inactive)
7,Cc1ccc(Cn2c(C)c(C(=O)NCc3ccccc3C(F)(F)F)sc2=O)cc1,-2.26% (inactive)
8,O=C(O)CC/C(=N\NC(=O)c1ccc(F)cc1)c1ccc(Br)cc1,-1.22% (inactive)
9,CC1=CC2=NC(=O)/C(=C/c3coc4ccccc4c3=O)C(=N)N2O1,38.9% (active)
10,CC(NC(=O)c1ccco1)c1ccc2c(c1)OCO2 (centres undefined),-1.73% (inactive)
11,CCCCC(=O)N1CC2(C)CN(C(=O)CCCC)CC(C)(C1)C2=O,1.44% (inactive)
12,COc1ccc(Cl)cc1S(=O)(=O)N1CCC(O)(c2ccc(Cl)cc2)CC1,-0.77% (inactive)
13,COc1ccc(CCN2C(=O)c3[nH]nc(-c4ccccc4O)c3C2c2ccc(C)cc2)cc1OC (centres undefined),-2.41% (inactive)
14,Cc1ccc(CNC(=O)c2cccc3c2C(=O)c2ccc(N4CCC(C)CC4)cc2S3(=O)=O)cc1,4.93% (inactive)
15,CC(C[N+](C)(C)C)OC(N)=O (centres undefined),96.3% (active)
16,O=C(CCCN=C1NS(=O)(=O)c2ccccc21)OCC(=O)c1ccc(F)c(F)c1,37.2% (active)
17,O=c1ccc(S(=O)(=O)N2CCCC2)cn1Cc1nc(-c2ccccc2)no1,-5.43% (inactive)
18,COc1ccc(COC(=O)c2ccc(Cl)c(S(=O)(=O)N3CCOCC3)c2)cc1F,-0.05% (inactive)
19,CCC(=O)c1ccc(OCC(=O)N(CC)CC2COc3ccccc3O2)cc1 (centres undefined),-1.18% (inactive)
20,O=C(Cn1nc(Cc2cccnc2)c2ccccc2c1=O)NCC1CCCO1 (centres undefined),1.65% (inactive)

row,SMILES,activation
1,COc1cc(NC(=S)NCCSc2ccc(C)cc2)cc(OC)c1,0.65% (inactive)
2,O=C1/C(=C/c2ccc3c(c2)OCO3)Oc2cc(OCC(=O)N3CC(O)C[C@H]3C(=O)O)ccc21 (some centres undefined),0.73% (inactive)
3,O=C(Oc1ccc(C(=S)N2CCOCC2)cc1)c1ccc(F)cc1,3.46% (inactive)
4,Oc1ccc(CNc2ccccc2O)cc1,3.67% (inactive)
5,O=C(CN(C(=O)CCC(=O)Nc1nccs1)c1ccc(F)cc1)NCc1ccc2c(c1)OCO2,-1.79% (inactive)
6,CCOC(=O)[C@]12CCCC=C1N(CCC1=CCCCC1)C(=O)[C@H](CC(=O)N1CCCCC1)C2,2.91% (inactive)
7,Cc1ccccc1C(=O)NCCN=C1NS(=O)(=O)c2ccccc21,-1.12% (inactive)
8,O=C1c2ccccc2C(=O)N1CCOc1ccc(F)cc1,11.9% (inactive)
9,CCn1c(-c2ccoc2C)n[nH]c1=S,-2.69% (inactive)
10,COC(=O)[C@]12CCCCC=C1N(CCC1=CCCCC1)C(=O)[C@H](CC(=O)N1CCSCC1)C2,0.77% (inactive)
11,O=C(COc1ccc([N+](=O)[O-])cc1Cl)Nn1cnnc1,-0.29% (inactive)
12,CCOCCCNC(=O)c1ccc(CS(=O)(=O)c2cccc(C(F)(F)F)c2)o1,-2.51% (inactive)
13,CCc1ccc(NC(=O)C(C)OC(=O)/C=C/c2cccc([N+](=O)[O-])c2)cc1 (centres undefined),-0.62% (inactive)
14,COc1ccc(C)cc1NC(=O)CSc1nnc(CC(=O)Nc2ccccc2F)n1C,-1.92% (inactive)
15,CCOCCCNC(=S)Nc1ccc2nc(N3CCN(CC)CC3)cc(C)c2c1,-4.11% (inactive)
16,COC(=O)c1c(NC(=O)c2ccccc2F)sc2c1C(C(=O)OC)CC2 (centres undefined),0.55% (inactive)
17,CCC(CC)NC(=O)CSc1nnc(-c2c[nH]c3ccccc23)o1,-0.74% (inactive)
18,COc1ccc(CCNC(=S)N2CCN(S(=O)(=O)c3ccc(F)cc3)CC2)cc1,-3.34% (inactive)
19,C/C(=C/C(=O)N1CCN(C)CC1)C(=O)O,-1.65% (inactive)
20,CCOC(=O)N1CCN(C(=O)C[C@@H]2C[C@@]3(C(=O)OC)CCCCC=C3N(CCC3=CCCCC3)C2=O)CC1,24% (active)

row,SMILES,activation
1,CCOC(=O)CNc1nc2ccccc2n2c(C)nnc12,1.28% (inactive)
2,CCOC(=O)c1cnc(SC)nc1Sc1ccc(Cl)cc1Cl,-3.12% (inactive)
3,CCOc1ccc(C(=O)NC(=S)Nc2ccc(N3CCOCC3)c(Cl)c2)cc1[N+](=O)[O-],-0.99% (inactive)
4,N#CC1(NC(=O)COC(=O)CCN=C2NS(=O)(=O)c3ccccc32)CCCCC1,-5.2% (inactive)
5,Cc1ccccc1N/C(SCc1ccc(Cl)cc1)=C(/C#N)C(N)=O,-7.05% (inactive)
6,O=C(Cc1c(Cl)cccc1Cl)NC1CC1,-4.03% (inactive)
7,CSCCC(NC(=O)COc1ccccc1)C(=O)N(C)CC(=O)Nc1ccc(C)cc1 (centres undefined),0.98% (inactive)
8,Cc1cc(C(=O)NNC(=S)Nc2ccccc2C)cs1,-0.42% (inactive)
9,Cc1nc(C)c2c(c1C(F)(F)F)-c1ccccc1C2(F)F,-0.42% (inactive)
10,O=C(C1CCN(S(=O)(=O)c2cccs2)CC1)N1CCCCCC1,-3.68% (inactive)
11,O=C(Cn1cnc2c(OCc3ccccc3)ncnc21)NCc1nc2ccccc2[nH]1,-0.16% (inactive)
12,COc1ccc(C(=O)NC(Cc2ccc(OC(=O)c3ccc(OC)cc3)cc2)C(=O)O)cc1 (centres undefined),0.61% (inactive)
13,COC(=O)c1sc(N)c(C(=O)OC)c1COC(=O)CNS(=O)(=O)c1ccc(C)cc1,1.46% (inactive)
14,CCc1sc(C(=O)N2CCN(CC(=O)Nc3cccc(F)c3)CC2)cc1C,-3.37% (inactive)
15,Cn1nc(N)c2ncc(C(Cl)(Cl)Cl)nc21,-0.27% (inactive)
16,O=C(CCS(=O)(=O)c1cccc2nonc12)NCCc1ccccc1Cl,-0.36% (inactive)
17,CCN(C(=O)COC(=O)c1cc(NS(=O)(=O)c2ccc(Cl)c([N+](=O)[O-])c2)ccc1O)C1CCCCC1,2.95% (inactive)
18,Cc1nc(C(=O)NCc2ccccc2)sc1C1(C)CC(c2cccnc2)=NO1 (centres undefined),25.4% (active)
19,CCC1CCCCN1S(=O)(=O)Cc1ccccc1Cl (centres undefined),-4.8% (inactive)
